Data published in PubChem BioAssay (NCATS).
Records with an inconclusive call do not appear. Active and inactive are the calls of the source. Calls follow the shape of the dose curve; as a rule, active = well fitted inhibition curve with a large enough effect; inconclusive = small, poorly fitted or top-dose-only effect; inactive = flat fitted curve, though single readings scatter.

Experiments:
Experiment in all cases: qHTS profiling for inhibitors of Plasmodium falciparum proliferation (AID 504749); also: nearly all actives have a fitted effect of over 60% in size
Conditions in all cases: P. falciparum in erythrocytes, SYBR Green DNA, 72 h; series mostly up to 28.7 µM
PC26 = tested on: PC26
Method in brief: (§1)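 Three-day growth assay of blood-stage parasites in erythrocytes (0.3% parasitemia, 2.5% hematocrit) at 37 C, 5% CO2, quantified by SYBR Green DNA staining after overnight detergent lysis.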

PC49 = tested on: PC49
Method in brief: as §1

SC27B = tested on: SC27B
Method in brief: as §1

TAB109 = tested on: TAB109
Method in brief: as §1

TAB113 = tested on: TAB113
Method in brief: as §1

TAB165 = tested on: TAB165
Method in brief: as §1

W2 = tested on: W2
Method in brief: as §1

Measured: Potency

O=c1[nH]cc(N(CCCl)CCCl)c(=O)[nH]1
inactive: all assays above

NCC(O)c1cccc(O)c1 (configuration not stated)
inactive: all assays above

CN1c2ccccc2C(NCCCCCCC(=O)O)c2ccc(Cl)cc2S1(=O)=O (configuration not stated)
inactive: all assays above

S=C(S)N1CCNCC1
inactive: all assays above

C[C@]12CCC(=O)C[C@@H]1CC[C@@H]1[C@@H]2CC[C@]2(C)[C@@H](O)CC[C@@H]12
inactive: all assays above

S=C=S
inactive: all assays above

CC(Cc1ccccc1)NC=O (configuration not stated)
inactive: all assays above

O=[N+]([O-])c1cc(I)c(O)c(I)c1
inactive: all assays above

CC(=O)OC1CN2CCC1CC2 (configuration not stated)
inactive: all assays above

Clc1ccccc1Cl
inactive: all assays above

CCCCCCCCOC(=O)c1ccccc1C(=O)OCCCCCCCC
inactive: all assays above
